{
  "source": "PubChem BioAssay (NCI)",
  "note": "The panel holds about 83,000 compounds, 20% with a hit somewhere; the sample as a whole holds those more often.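 Plates (96-well) were seeded with cells, treated with compound at one concentration, and incubated for 48 hours before percent growth was determined.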 A number with no mark means an inactive call. Calls of active or inactive are those of the source. The calls were made as follows: active = growth percent below 10; inactive = the rest.",
  "data": [
    {"system": "SK-MEL-5 melanoma", "test": "NCI-60 one-dose screen, 48 h (100 = growth as untreated, 0 = no growth, -100 = all killed)", "settings": "10 µM unless noted", "values": [
      {"smiles": "COc1ccccc1/C=C/C1=C(C)CCC(c2ccccc2OC)C1C", "note": "(stereo not given)", "growth": "-13.3% (active)"},
      {"smiles": "COc1cc(OCc2cccc(-c3ccc4c(c3)OCCO4)c2C)cc(OC)c1C=O", "growth": "-9.95% (active)"},
      {"smiles": "COc1ccccc1-c1nc2ccc3[nH]ncc3c2c2c1CCCC2", "growth": "83.4%"},
      {"smiles": "CC(=O)OCCOc1cc(Cl)c(Cl)cc1Cl", "growth": "99.5%"},
      {"smiles": "CC1(C)CC(=O)C2=C(C1)OC(C(=O)c1ccccc1)C2c1cccc(Oc2ccccc2)c1", "note": "(stereo not given)", "growth": "36.3%"},
      {"smiles": "CC1OC(C(=O)N2CCN(CCO)CC2)CC1COC1CCCCC1", "note": "(stereo not given)", "growth": "95.8% [50 µM]"},
      {"smiles": "COc1ccccc1NC(=O)n1c(=O)cc(C)c2ccc(O)cc21", "growth": "98.3%"},
      {"smiles": "COc1ccc2c(c1)C(c1c[nH]c3ccccc13)(c1c[nH]c3ccccc13)CCO2", "growth": "66.2%"},
      {"smiles": "CC(C)(C)n1cc(-c2ccnc(NCCNS(=O)(=O)c3cccc4ccccc34)c2)c(-c2cccc(O)c2)n1", "growth": "45.1%"},
      {"smiles": "COc1cc(C2=Nc3c(N)nc(N)nc3NC(c3cccc(Nc4ccnc5cc(C(F)(F)F)ccc45)c3)C2)cc(OC)c1OC", "note": "(stereo not given)", "growth": "64.1%"},
      {"smiles": "Nc1nc(=O)n([C@H]2CC=C(CO)O2)cc1F", "growth": "100%"},
      {"smiles": "CS(=O)(=O)c1ccc(/C(=N/NC(N)=S)c2ccc(F)cc2)cc1", "growth": "102%"},
      {"smiles": "O=c1n(C2OC(CO)C(O)C2O)ccc2nccn12", "note": "(stereo not given)", "growth": "114%"},
      {"smiles": "Cc1c(N2CCCCC2)[nH]c2ccccc12", "growth": "107%"},
      {"smiles": "O=C1CCc2c(sc3[nH]c(=S)n(-c4cc(C(F)(F)F)cc(C(F)(F)F)c4)c(=O)c23)C1", "growth": "-88.9% (active)"},
      {"smiles": "Nc1nc(N)c2c(n1)NC(c1ccc3c(c1)OCO3)CC(c1cccc(Nc3ccncc3)c1)=N2", "note": "(stereo not given)", "growth": "90%"},
      {"smiles": "CCCCCCCC/C=C\\CCCCCCCCOc1ccc(CC(=O)NCC[N+]2(C)CCCC2)cc1", "growth": "79.5%"},
      {"smiles": "Cn1cc(-c2csc(-c3cn(CCO)c4ccc(F)cc34)n2)c2cccnc21", "growth": "62.9%"},
      {"smiles": "CCOC(=O)C1=CCC(n2cc(F)c(=O)[nH]c2=O)O1", "note": "(stereo not given)", "growth": "104%"},
      {"smiles": "CC1(C)CC[C@]2(CO)CC[C@]3(C)C(=CC[C@@H]4[C@@]5(C)CCNCC(C)(C)[C@@H]5CC[C@]43C)[C@@H]2C1", "growth": "71.6%"},
      {"smiles": "O=C(CN1C(=O)NC2NC(=O)NC21)N/N=C/c1cccc([N+](=O)[O-])c1", "note": "(stereo not given)", "growth": "100%"},
      {"smiles": "[2H]C([2H])([2H])Oc1ccc(/C=C/C(=O)/C=C(O)/C=C/c2ccc(OC([2H])([2H])[2H])c(OC([2H])([2H])[2H])c2)cc1OC([2H])([2H])[2H]", "growth": "11.6%"},
      {"smiles": "Cc1nn(C)c2ncnc(Nc3ccccc3Br)c12", "growth": "97.7%"},
      {"smiles": "COc1cc(NC(=O)c2cncnc2Nc2ccc3c(ccn3Cc3cccc(F)c3)c2)cc(OC)c1", "growth": "59.7%"},
      {"smiles": "C=C1CC[C@@H]2[C@](C)(COC(C)=O)[C@H](OC(C)=O)CC[C@@]2(C)[C@@H]1CC(Nc1ccc(S(=O)(=O)Nc2nccc(C)n2)cc1)C1=CCOC1=O", "note": "(stereo not given in full)", "growth": "45%"},
      {"smiles": "Cc1nc2c(c(-c3ccccc3)n1)Cc1c(ccc3ccccc13)O2", "growth": "70.8%"},
      {"smiles": "CCCc1cc(CCC)n2nc(N)nc2n1", "growth": "107%"},
      {"smiles": "Clc1ccc(C2=Nn3c(nnc3-c3cc(Cl)cc(Cl)c3Cl)SC2)cc1", "growth": "0.698% (active)"},
      {"smiles": "CCN(CC)CCN1C(=O)c2c(c(C)c3c(oc4cc(OC)ccc43)c2C)C1=O", "growth": "95.8%"},
      {"smiles": "O=C1c2cccnc2C(=O)c2c1c(C(=O)OCCCN1CCOCC1)c1ccccn21", "growth": "-94.9% (active)"},
      {"smiles": "CCCCN(CCC#N)C(N)=O", "growth": "99.5%"},
      {"smiles": "O=C(OCC(O)(CO)C(=O)NC12CC3CC(CC(C3)C1)C2)c1ccc(Cl)cc1", "note": "(stereo not given)", "growth": "101%"},
      {"smiles": "CC1(C)C2=C(C(=O)N1Cc1ccccc1)C(c1ccco1)N(C(=O)C1CCC1)CCN2", "note": "(stereo not given)", "growth": "105%"},
      {"smiles": "CN1CC(c2ccccc2)C(C(=O)c2ccc(Br)cc2)C12C(=O)Nc1ccccc12", "note": "(stereo not given)", "growth": "99%"},
      {"smiles": "Nc1ncc(-c2ccc3ncnc(N4CCc5cc(F)c(Cl)cc54)c3c2)cn1", "growth": "59.9%"},
      {"smiles": "CCCCCN(CCCCC)CC(O)c1c(Cl)ccc2ccccc12", "note": "(stereo not given)", "growth": "72.8%"},
      {"smiles": "CNC(=O)c1cc(Oc2ccc3nc(NC(=O)NC(C)C)sc3c2)ccn1", "growth": "65.3%"},
      {"smiles": "Nc1ccc(Cl)c2c(=O)c3ccccc3[nH]c12", "growth": "53.1%"},
      {"smiles": "CNC(=O)c1cc(Oc2cccc3nc(NC(=O)Nc4ccc(F)cc4F)ccc23)ccn1", "growth": "22.7%"},
      {"smiles": "N#Cc1c(-c2ccc(F)cc2)cc(-c2cccc(Cl)c2)[nH]c1=O", "growth": "70.1%"}
    ]},
    {"system": "UACC-62 melanoma", "test": "NCI-60 one-dose screen, 48 h (100 = growth as untreated, 0 = no growth, -100 = all killed)", "settings": "10 µM unless noted", "values": [
      {"smiles": "COc1ccccc1/C=C/C1=C(C)CCC(c2ccccc2OC)C1C", "note": "(stereo not given)", "growth": "10%"},
      {"smiles": "COc1cc(OCc2cccc(-c3ccc4c(c3)OCCO4)c2C)cc(OC)c1C=O", "growth": "38%"},
      {"smiles": "COc1ccccc1-c1nc2ccc3[nH]ncc3c2c2c1CCCC2", "growth": "71.3%"},
      {"smiles": "CC(=O)OCCOc1cc(Cl)c(Cl)cc1Cl", "growth": "98.3%"},
      {"smiles": "CC1(C)CC(=O)C2=C(C1)OC(C(=O)c1ccccc1)C2c1cccc(Oc2ccccc2)c1", "note": "(stereo not given)", "growth": "35.9%"},
      {"smiles": "CC1OC(C(=O)N2CCN(CCO)CC2)CC1COC1CCCCC1", "note": "(stereo not given)", "growth": "87.7% [50 µM]"},
      {"smiles": "COc1ccccc1NC(=O)n1c(=O)cc(C)c2ccc(O)cc21", "growth": "100%"},
      {"smiles": "COc1ccc2c(c1)C(c1c[nH]c3ccccc13)(c1c[nH]c3ccccc13)CCO2", "growth": "44.9%"},
      {"smiles": "CC(C)(C)n1cc(-c2ccnc(NCCNS(=O)(=O)c3cccc4ccccc34)c2)c(-c2cccc(O)c2)n1", "growth": "76.9%"},
      {"smiles": "COc1cc(C2=Nc3c(N)nc(N)nc3NC(c3cccc(Nc4ccnc5cc(C(F)(F)F)ccc45)c3)C2)cc(OC)c1OC", "note": "(stereo not given)", "growth": "87.2%"},
      {"smiles": "Nc1nc(=O)n([C@H]2CC=C(CO)O2)cc1F", "growth": "92.4%"},
      {"smiles": "CS(=O)(=O)c1ccc(/C(=N/NC(N)=S)c2ccc(F)cc2)cc1", "growth": "101%"},
      {"smiles": "O=c1n(C2OC(CO)C(O)C2O)ccc2nccn12", "note": "(stereo not given)", "growth": "111%"},
      {"smiles": "Cc1c(N2CCCCC2)[nH]c2ccccc12", "growth": "110%"},
      {"smiles": "O=C1CCc2c(sc3[nH]c(=S)n(-c4cc(C(F)(F)F)cc(C(F)(F)F)c4)c(=O)c23)C1", "growth": "-12.9% (active)"},
      {"smiles": "Nc1nc(N)c2c(n1)NC(c1ccc3c(c1)OCO3)CC(c1cccc(Nc3ccncc3)c1)=N2", "note": "(stereo not given)", "growth": "87.6%"},
      {"smiles": "CCCCCCCC/C=C\\CCCCCCCCOc1ccc(CC(=O)NCC[N+]2(C)CCCC2)cc1", "growth": "50.3%"},
      {"smiles": "Cn1cc(-c2csc(-c3cn(CCO)c4ccc(F)cc34)n2)c2cccnc21", "growth": "52.4%"},
      {"smiles": "CCOC(=O)C1=CCC(n2cc(F)c(=O)[nH]c2=O)O1", "note": "(stereo not given)", "growth": "108%"},
      {"smiles": "CC1(C)CC[C@]2(CO)CC[C@]3(C)C(=CC[C@@H]4[C@@]5(C)CCNCC(C)(C)[C@@H]5CC[C@]43C)[C@@H]2C1", "growth": "94.2%"},
      {"smiles": "O=C(CN1C(=O)NC2NC(=O)NC21)N/N=C/c1cccc([N+](=O)[O-])c1", "note": "(stereo not given)", "growth": "88.8%"},
      {"smiles": "[2H]C([2H])([2H])Oc1ccc(/C=C/C(=O)/C=C(O)/C=C/c2ccc(OC([2H])([2H])[2H])c(OC([2H])([2H])[2H])c2)cc1OC([2H])([2H])[2H]", "growth": "52%"},
      {"smiles": "Cc1nn(C)c2ncnc(Nc3ccccc3Br)c12", "growth": "93.3%"},
      {"smiles": "COc1cc(NC(=O)c2cncnc2Nc2ccc3c(ccn3Cc3cccc(F)c3)c2)cc(OC)c1", "growth": "55%"},
      {"smiles": "C=C1CC[C@@H]2[C@](C)(COC(C)=O)[C@H](OC(C)=O)CC[C@@]2(C)[C@@H]1CC(Nc1ccc(S(=O)(=O)Nc2nccc(C)n2)cc1)C1=CCOC1=O", "note": "(stereo not given in full)", "growth": "24.2%"},
      {"smiles": "Cc1nc2c(c(-c3ccccc3)n1)Cc1c(ccc3ccccc13)O2", "growth": "83.8%"},
      {"smiles": "CCCc1cc(CCC)n2nc(N)nc2n1", "growth": "111%"},
      {"smiles": "Clc1ccc(C2=Nn3c(nnc3-c3cc(Cl)cc(Cl)c3Cl)SC2)cc1", "growth": "31.9%"},
      {"smiles": "CCN(CC)CCN1C(=O)c2c(c(C)c3c(oc4cc(OC)ccc43)c2C)C1=O", "growth": "102%"},
      {"smiles": "O=C1c2cccnc2C(=O)c2c1c(C(=O)OCCCN1CCOCC1)c1ccccn21", "growth": "-40.7% (active)"},
      {"smiles": "CCCCN(CCC#N)C(N)=O", "growth": "95.4%"},
      {"smiles": "O=C(OCC(O)(CO)C(=O)NC12CC3CC(CC(C3)C1)C2)c1ccc(Cl)cc1", "note": "(stereo not given)", "growth": "97.4%"},
      {"smiles": "CC1(C)C2=C(C(=O)N1Cc1ccccc1)C(c1ccco1)N(C(=O)C1CCC1)CCN2", "note": "(stereo not given)", "growth": "91.7%"},
      {"smiles": "CN1CC(c2ccccc2)C(C(=O)c2ccc(Br)cc2)C12C(=O)Nc1ccccc12", "note": "(stereo not given)", "growth": "78.4%"},
      {"smiles": "Nc1ncc(-c2ccc3ncnc(N4CCc5cc(F)c(Cl)cc54)c3c2)cn1", "growth": "23.8%"},
      {"smiles": "CCCCCN(CCCCC)CC(O)c1c(Cl)ccc2ccccc12", "note": "(stereo not given)", "growth": "59.7%"},
      {"smiles": "CNC(=O)c1cc(Oc2ccc3nc(NC(=O)NC(C)C)sc3c2)ccn1", "growth": "68.6%"},
      {"smiles": "Nc1ccc(Cl)c2c(=O)c3ccccc3[nH]c12", "growth": "93.6%"},
      {"smiles": "CNC(=O)c1cc(Oc2cccc3nc(NC(=O)Nc4ccc(F)cc4F)ccc23)ccn1", "growth": "52.5%"},
      {"smiles": "N#Cc1c(-c2ccc(F)cc2)cc(-c2cccc(Cl)c2)[nH]c1=O", "growth": "40.9%"}
    ]}
  ]
}
